Values without a mark were called inactive. The source made the active and inactive calls. The call rests on the fitted dose curve; in most records, active means well fitted curve in the direction sought with a large enough effect in the repeat runs; inconclusive means weak or mixed curves; inactive means flat fitted curve, though single readings scatter.
Assay: qHTS assay to test for compound auto fluorescence at 590 nm (red) in HepG2 cell free culture (AID 720684)
Conditions: cell-free medium autofluorescence, red 540/590 nm; series mostly up to 91.3 µM; fluorescence, % of Rose Bengal: at the top concentration
How it was run: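 Ex 540 / Em 590 nm read of compound in cell-free MEM (10% FBS). Rose Bengal sodium reference.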
On the % scale 0 is the no-effect control and ±100 the full control effect.

Structure (SMILES)	fluorescence, % of Rose Bengal	outcome
CCC(CC)CO	-0.787%	
CC1COc2ccccc2N1 (stereo not given)	-0.124%	
NCCS		inactive
CC(C)(C)OC(=O)c1ccc(O)cc1	-0.237%	
CC(C)OC(=O)CCCCC(=O)OC(C)C	0.0856%	
CC(C)CC(=O)O	-0.439%	
CCCCCCCCC1CCC(=O)O1 (stereo not given)	-0.0094%	
Cc1cccc2nccnc12	-0.147%	
CCCCCOC(=O)CCC	0.229%	
CN1C(C)(C)CCCC1(C)C	0.0537% [at 46 µM]	
C[C@@H]1O[C@@H](O[C@@H]2[C@@H](O)[C@H](OCCc3ccc(O)c(O)c3)O[C@H](CO[C@@H]3O[C@H](CO)[C@@H](O)[C@H](O)[C@H]3O)[C@H]2OC(=O)/C=C/c2ccc(O)c(O)c2)[C@H](O)[C@H](O)[C@H]1O	0.0434%	
CCCCCCOc1ccccc1C(N)=O	-0.275% [at 46 µM]	
O=C(O)C(=O)Cc1ccccc1	0.15%	
O=C(NCCN1CCOCC1)c1ccc(Cl)cc1		inactive
Nc1ncnc(Nc2ccccc2)n1	0.0586% [at 46 µM]	
C=C(C)C(=O)OCC(C)(C)COC(=O)C(=C)C	-0.389%	
BrCc1cccc(Oc2ccccc2)c1	-0.131%	
c1ccc2nccnc2c1	-0.0945% [at 95.7 µM]	

Structure (SMILES)	fluorescence, % of Rose Bengal	outcome
COc1ccc(Br)c(C)c1	0.29%	
COC(=O)C1CC(=O)C(C(=O)OC)CC1=O (stereo not given)	0.258% [at 3.72 µM]	
CCOC(=O)CC(=O)c1ccccc1	0.009%	
Cc1c(I)c(=O)n(-c2ccccc2)n1C	0.565% [at 46 µM]	
COc1ccc(S(=O)(=O)N2c3ccc(Cl)cc3[C@@](O)(c3ccccc3Cl)[C@H]2C(=O)N2CCC[C@@H]2C(N)=O)cc1OC	-0.095% [at 46 µM]	
O=C1c2ccccc2C(=O)C1c1ccccc1	-0.261% [at 18.6 µM]	
BrCCCCCBr	0.0833% [at 95.7 µM]	
CC(C)C[C@H](NC(=O)CNC(=O)[C@H](Cc1ccc(O)cc1)NC(=O)[C@H](CO)NC(=O)[C@H](Cc1c[nH]c2ccccc12)NC(=O)[C@H](Cc1cnc[nH]1)NC(=O)[C@@H]1CCC(=O)N1)C(=O)N[C@@H](CCCN=C(N)N)C(=O)N1CCC[C@H]1C(=O)NCC(N)=O (stereo in doubt)	0.0461% [at 46 µM]	
CN(CCOc1ccc(NS(C)(=O)=O)cc1)CCc1ccc(NS(C)(=O)=O)cc1	0.192% [at 46 µM]	
O=C(c1ccc(O)cc1)c1ccc(O)c(O)c1O	-0.207%	
O=C(O)c1cc(Br)c(O)c(Br)c1	-0.0024%	
O=C1c2ccccc2C(=O)N1CCl	0.093%	
NCCN1CCOCC1	-0.22%	
Nc1ccc(S(=O)(=O)Nc2ccc(Cl)nn2)cc1		inactive
C=COCCOCCOCCOC=C	0.0074%	
OCCN(CCO)c1cccc(Cl)c1	-0.0233%	
CCOc1cc([N+](=O)[O-])c(OCC)cc1N1CCOCC1	0.0166%	

Assay: qHTS assay to test for compound auto fluorescence at 460 nm (blue) in HepG2 cell free culture (AID 720685)
Conditions: Cell-free culture medium, blue autofluorescence 405/460 nm; series mostly up to 91.3 µM; fluorescence, % of fluorescent control: at the top concentration
How it was run: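 Cell-free plates of MEM plus 10% FBS received 23 nL compound or DMSO vehicle; blue-channel (405/460 nm) intensity scored against triamterene as reference fluorophore.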

Structure (SMILES)	fluorescence, % of fluorescent control	outcome
CCC(CC)CO	-0.298%	
CC1COc2ccccc2N1 (stereo not given)	-0.0079%	
NCCS		inactive
CC(C)(C)OC(=O)c1ccc(O)cc1	0.0534%	
CC(C)OC(=O)CCCCC(=O)OC(C)C	0.765%	
CC(C)CC(=O)O	0.0296%	
CCCCCCCCC1CCC(=O)O1 (stereo not given)	-0.0094%	
Cc1cccc2nccnc12	-0.112%	
CCCCCOC(=O)CCC	-0.0125%	
CN1C(C)(C)CCCC1(C)C	-0.138% [at 46 µM]	
C[C@@H]1O[C@@H](O[C@@H]2[C@@H](O)[C@H](OCCc3ccc(O)c(O)c3)O[C@H](CO[C@@H]3O[C@H](CO)[C@@H](O)[C@H](O)[C@H]3O)[C@H]2OC(=O)/C=C/c2ccc(O)c(O)c2)[C@H](O)[C@H](O)[C@H]1O	2.05%	
CCCCCCOc1ccccc1C(N)=O	0.0533% [at 46 µM]	
O=C(O)C(=O)Cc1ccccc1	-0.088%	
O=C(NCCN1CCOCC1)c1ccc(Cl)cc1		inactive
Nc1ncnc(Nc2ccccc2)n1	0.004% [at 46 µM]	
C=C(C)C(=O)OCC(C)(C)COC(=O)C(=C)C	-0.0413%	
BrCc1cccc(Oc2ccccc2)c1	-0.174%	
c1ccc2nccnc2c1	0.058% [at 95.7 µM]	

Structure (SMILES)	fluorescence, % of fluorescent control	outcome
COc1ccc(Br)c(C)c1	-0.0059%	
COC(=O)C1CC(=O)C(C(=O)OC)CC1=O (stereo not given)	2.39% [at 3.72 µM]	
CCOC(=O)CC(=O)c1ccccc1	0.0003%	
Cc1c(I)c(=O)n(-c2ccccc2)n1C	0.0217% [at 46 µM]	
COc1ccc(S(=O)(=O)N2c3ccc(Cl)cc3[C@@](O)(c3ccccc3Cl)[C@H]2C(=O)N2CCC[C@@H]2C(N)=O)cc1OC	0.0791% [at 46 µM]	
O=C1c2ccccc2C(=O)C1c1ccccc1	-0.0248% [at 18.6 µM]	
BrCCCCCBr	-0.0029% [at 95.7 µM]	
CC(C)C[C@H](NC(=O)CNC(=O)[C@H](Cc1ccc(O)cc1)NC(=O)[C@H](CO)NC(=O)[C@H](Cc1c[nH]c2ccccc12)NC(=O)[C@H](Cc1cnc[nH]1)NC(=O)[C@@H]1CCC(=O)N1)C(=O)N[C@@H](CCCN=C(N)N)C(=O)N1CCC[C@H]1C(=O)NCC(N)=O (stereo in doubt)	0.103% [at 46 µM]	
CN(CCOc1ccc(NS(C)(=O)=O)cc1)CCc1ccc(NS(C)(=O)=O)cc1	-0.024% [at 46 µM]	
O=C(c1ccc(O)cc1)c1ccc(O)c(O)c1O	-0.0678%	
O=C(O)c1cc(Br)c(O)c(Br)c1	0.0253%	
O=C1c2ccccc2C(=O)N1CCl	0.0575%	
NCCN1CCOCC1	0.0037%	
Nc1ccc(S(=O)(=O)Nc2ccc(Cl)nn2)cc1		inactive
C=COCCOCCOCCOC=C	0.108%	
OCCN(CCO)c1cccc(Cl)c1	-0.0322%	
CCOc1cc([N+](=O)[O-])c(OCC)cc1N1CCOCC1	0.0313%	

From PubChem BioAssay (Tox21)
